Source: PubChem BioAssay AID1460 (National Center for Advancing Translational Sciences (NCATS), 2008)
About 5,800 (2.1%) of roughly 270,000 compounds were called active. Where a call stands in place of a potency, no number is given. Inconclusive results (about 16%) are left out. Calls come from the whole dose curve; as a rule, active = well fitted inhibition curve with a large enough effect; inconclusive = small, poorly fitted or top-dose-only effect; inactive = flat fitted curve, though single readings scatter. Many of the other results were omitted from the sample, so actives are more common in it than they were.

Target: Microtubule-associated protein tau (Homo sapiens) (UniProt P10636)
Assay: qHTS for Inhibitors of Tau Fibril Formation, Thioflavin T Binding; note: nearly all actives have a fitted effect of over 55% in size
Conditions: recombinant tau K18 P301L, heparin-induced fibrillization, ThT fluorescence; series mostly up to 57.4 µM
Procedure, shortened: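 Using a mix of unlabeled (15 uM) and Alexa 594-labeled (0.24 uM) tau K18 P301L, heparin-triggered fibrillization over 6 hr at 37 C was scored by ThT fluorescence.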
Potency is the fitted concentration of half-maximal effect.

Chain of Microtubule-associated protein tau (Homo sapiens) (P10636 561-689 P618L limits assumed): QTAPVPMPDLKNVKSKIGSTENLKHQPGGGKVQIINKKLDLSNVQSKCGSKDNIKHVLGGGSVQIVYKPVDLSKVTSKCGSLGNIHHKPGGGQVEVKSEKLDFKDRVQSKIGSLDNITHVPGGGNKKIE

Row | SMILES | Potency
1 | CNC(=O)c1c(NC(NC(=O)c2ccco2)C(=O)c2ccc(Cl)cc2)sc2c1CCCC2 (stereo not given) | 25.1 µM (active)
2 | Cc1ccc(C)c(N2C(=O)N(Cc3c(F)cccc3Cl)c3ccccc3S2(=O)=O)c1 | inactive
3 | CCN1CCN(c2ncc3c(n2)CC(c2ccccc2O)CC3=O)CC1 (stereo not given) | inactive
4 | COc1ccccc1CC(=O)Nc1ccc([N+](=O)[O-])cc1OC | inactive
5 | CCOC(=O)c1c(NC(C)=O)c2c3c(sc2n1Cc1c(C)cc(C)cc1C)CCCC3 | inactive
6 | O=C(Cc1ccccc1)Nc1sc2c(c1C(=O)Nc1ccc(Br)cc1)CCC2 | inactive
7 | CN(C(=O)CSc1nc2ccccc2n1Cc1ccccc1C#N)c1ccccc1 | inactive
8 | Cc1csc2nc(COC(=O)c3ccc(NC(=O)COc4ccccc4F)cc3)cc(=O)n12 | inactive
9 | COc1cccc(-n2ccn(CC(=O)NCc3ccc(C)cc3)c(=O)c2=O)c1 | inactive
10 | NC1=NC(c2cc(F)cc(F)c2)n2c(nc3ccccc32)N1 (stereo not given) | inactive
11 | CC(=O)c1cc2c(cc1N)OCO2 | inactive
12 | COc1ccc2nc(NC(=O)c3ccc(Br)s3)sc2c1 | inactive
13 | CC(=O)c1ccc(NC(=O)CSc2c(C(C)C)cnc3c2c(=O)n(C)c(=O)n3C)cc1 | inactive
14 | COc1ccc(CCNc2nc(-c3ccc(Cl)cc3)cc(C(F)(F)F)n2)cc1OC | inactive
15 | CC/C(=N/Nc1ccccc1)c1cnnc(SC)n1 | 7.08 µM (active)
16 | Cc1noc(/C=C/N(C)C)c1S(=O)(=O)N1CCCC(C(=O)NCc2ccco2)C1 (stereo not given) | 28.2 µM (active)
17 | CCOC(=O)Cn1c(=O)n(-c2ccccc2OC)c2nc(-c3cccc(F)c3)nc(C(N)=O)c21 | inactive
18 | O=c1[nH]n(-c2ccc([N+](=O)[O-])cc2)c(=O)c2ccccc12 | inactive
19 | O=C(NN=C1CCC(=NNC(=O)c2cccnc2)CC1)c1cccnc1 | 39.8 µM (active)
20 | c1ccc(Nc2nc(-c3ccncc3)cs2)nc1 | inactive
21 | CCOc1ccc(NC(=O)c2c(NCc3cccc(OC)c3OC)sc3c2CCC3)cc1 | inactive
22 | COc1ccc(C(=O)CSc2c(C(C)C)cnc3c2c(=O)n(C)c(=O)n3C)cc1 | inactive
23 | COc1ccccc1CNS(=O)(=O)c1cc(Br)cc2c1N(C(C)=O)C(C)C2 (stereo not given) | inactive
24 | Cc1cccc(C)c1NC(=O)CSc1ccc([N+](=O)[O-])cn1 | inactive
25 | CC(C)C(=O)Nc1nc2c(s1)CC(C(C)(C)C)CC2 (stereo not given) | inactive

Row | SMILES | Potency
26 | Cc1ccc(-c2nc(SCc3ccc(Br)cc3)n3[nH]c(=O)cc3n2)cc1 | inactive
27 | Cc1cc(N2CCN(c3ccccc3)CC2)nc(N2CCOCC2)n1 | inactive
28 | CCOC(=O)c1cc(-c2ccccc2)n(CCC(=O)Nc2ccccc2CC)c1C | inactive
29 | COc1ccccc1CNC(=O)C(=O)NCC(c1cccs1)S(=O)(=O)c1cccs1 (stereo not given) | inactive
30 | c1ccc(-c2oc3ncnc(N4CCOCC4)c3c2-c2ccccc2)cc1 | inactive
31 | Cc1ccc(-c2nc3cccc(C)n3c2Nc2ccc3c(c2)OCCO3)cc1 | inactive
32 | CC1=C/C(=N\OS(=O)(=O)c2ccccc2)C=CC1=O | 3.16 µM (active)
33 | CCOc1cc(C2C(C(=O)Nc3ccc(OC)cc3)=C(C)Nc3nc(SC)nn32)ccc1O (stereo not given) | inactive
34 | CCNC(=O)N1c2ccccc2Sc2ccccc21 | inactive
35 | Cc1ccc(Cn2cc(CCC(=O)NCc3ccc(OC(C)C)cc3)c3ccccc32)cc1 | inactive
36 | CCOc1ccc(/C=N/Nc2nncc(-c3ccccc3)n2)cc1OC | 2.24 µM (active)
37 | CCn1cc(C(=O)NCCc2ccccc2)c(=O)c2cc(S(=O)(=O)N3CCCCCC3)ccc21 | inactive
38 | COc1ccc(NC(=O)N2CCCn3nc(C)cc32)cc1OC | inactive
39 | CC(=O)Nc1cccc(NC(=O)CSc2cn(CC(=O)N3CCCC3)c3ccccc23)c1 | inactive
40 | CCCOc1ccc(-c2cccc(NS(=O)(=O)c3ccccc3)c2)nn1 | inactive
41 | COC(=O)CC1=NN(c2ccccc2)C(=O)C1 | inactive
42 | N#CC1=C(N)Oc2c(sc3ccccc23)C1c1ccco1 (stereo not given) | 15.8 µM (active)
43 | COc1ccc(CCNC(=O)c2ccc3c(c2)sc2nc(-c4ccc(C)cc4)cn23)cc1OC | inactive
44 | Nc1nnnn1CC(=O)N/N=C/c1ccc(-c2cccc(Cl)c2)o1 | inactive
45 | O=C(Nc1ccccc1Cl)N1CCC(CN2CCCC2)CC1 | inactive
46 | Cc1ccc2c(c1)-c1c(cnn1CC(=O)Nc1ccccc1C#N)CO2 | inactive
47 | O=C(NC(=S)Nc1ccc(S(=O)(=O)Nc2ncccn2)cc1)c1cccc(Br)c1 | inactive
48 | CCOC(=O)C1CCN(C(c2ccc(F)cc2)c2sc3nc(-c4ccco4)nn3c2O)CC1 (stereo not given) | inactive
49 | CC1Cc2cc(S(=O)(=O)CCC(=O)NCc3ccc(Cl)cc3)ccc2N1C(=O)C1CC1 (stereo not given) | inactive
50 | O=C(CSc1oc(-c2ccco2)nc1S(=O)(=O)c1ccccc1)c1ccc(Cl)cc1 | inactive

Row | SMILES | Potency
51 | O=C(Nn1c(-c2ccccc2)nc2ccccc2c1=O)c1ccc([N+](=O)[O-])cc1 | inactive
52 | O=C(NCCCc1ccccc1)c1ccc2c(c1)sc1nc(-c3ccc(F)cc3)cn12 | inactive
53 | COc1ccc(-c2csc(Nc3ccc(O)cc3)n2)cc1 | 7.94 µM (active)
54 | COC(=O)C1=C(C)NC(=O)NC1/C=C/c1ccccc1 (stereo not given) | inactive
55 | Cc1noc(C)c1/C=N/Nc1ccc2ccccc2n1 | inactive
56 | COc1ccccc1OCCNc1cc(N2CCOCC2)ccc1[N+](=O)[O-] | 14.1 µM (active)
57 | CCCCNC(=S)NNC(=O)c1cc(C)on1 | inactive
58 | COC(=O)c1sc(=S)n(-c2ccccc2)c1N | inactive
59 | CCOC(=O)c1ccc(CN(Cc2ccccc2)S(=O)(=O)c2ccc(Cl)cc2)cc1 | inactive
60 | Oc1c(C(c2ccccc2Cl)N2CCOCC2)sc2nc(-c3ccco3)nn12 (stereo not given) | inactive
61 | CCOc1ccccc1CNC(=O)c1ccc2c(c1)nc1n2CCC(C)C1 (stereo not given) | inactive
62 | Cc1ccc(NC(=O)c2cc3cc(C)ccc3n2C)cc1 | inactive
63 | COc1cc(/C=N\Nc2ccc([N+](=O)[O-])cn2)ccc1OCC(=O)O | 12.6 µM (active)
64 | CC(=O)c1ccc(NS(=O)(=O)c2ccc(-c3cc(C)no3)s2)cc1 | inactive
65 | O=C(Nc1cccc2ncccc12)c1ccc(-c2ccc(Cl)cc2Cl)o1 | inactive
66 | CC(C)CCN(C(=O)Nc1ccc(Cl)c(Cl)c1)C(C)c1cccs1 (stereo not given) | inactive
67 | CC(=O)N1C(=O)/C(=C2\SC(=S)N(NC(=O)c3ccc(O)cc3)C2=O)c2ccccc21 | 25.1 µM (active)
68 | Cc1ccc2nc(COc3cccc(NC(=O)c4cccc(Cl)c4)c3)cc(=O)n2c1 | inactive
69 | CC(C)(C)c1ccc(C(=O)NCC(c2ccco2)S(=O)(=O)c2ccc(F)cc2)cc1 (stereo not given) | inactive
70 | O=C(c1ccc(Cl)c([N+](=O)[O-])c1)N1CCN(c2ccccc2)CC1 | inactive
71 | O=C(CSc1ccc(/C=N/NC(=O)c2cccc(F)c2)o1)Nc1ccccc1 | inactive
72 | Cc1nn(-c2ccc(F)cc2)c(-n2cccc2)c1C(=O)N1CCN(c2ccccc2)CC1 | inactive
73 | Cc1ccc2sc(NNC(=O)c3ccc4c(c3)OCCO4)nc2c1C | 12.6 µM (active)
74 | Clc1ccccc1CSc1nnc(-c2ccco2)c(-c2ccco2)n1 | 17.8 µM (active)
75 | COc1ccc(NC(=O)CCCN2C(=O)CCn3nc(-c4cn(C)c5ccccc45)cc32)cc1OC | inactive

Row | SMILES | Potency
76 | COc1ccc(Cc2nc3ccc(C(=O)NCc4ccccc4Cl)cc3o2)cc1 | inactive
77 | COc1ccccc1-c1nnc(SCC(N)=O)o1 | inactive
78 | Cn1c(=O)n(Cc2c(F)cccc2Cl)c(=O)c2c1nc1n2CCN1c1ccc(F)cc1 | inactive
79 | COc1ccccc1N1CCN(S(=O)(=O)CCNC(=O)COc2ccc(F)cc2)CC1 | inactive
80 | COc1ccc(Cl)cc1NC(=O)C(C)Sc1nc2c(c(=O)[nH]1)CCCC2 (stereo not given) | inactive
81 | N#Cc1c(NC(=O)CCCl)sc2c1CCCCC2 | inactive
82 | O=C(NCc1ccccc1Cl)C1CCN(c2ncnc3c2nc2n3CCCCC2)CC1 | inactive
83 | CCc1nnc2c3ccccc3nc(N3CCN(c4ccc(C)cc4C)CC3)n12 | inactive
84 | Cc1ccc(NS(=O)(=O)c2ccc(C)c(NC(=O)COc3ccc4ccccc4c3)c2)c(C)c1 | inactive
85 | O=C(c1cccnc1)N(c1cc2sc(=O)oc2c2ccccc12)S(=O)(=O)c1ccccc1 | 11.2 µM (active)
86 | O=C(CCc1ccccc1)NCc1ccc2c(c1)CCN2C(=O)c1ccccc1 | inactive
87 | Cc1nn(C)c2c1c(C(F)(F)F)cc(=O)n2C(C)C(=O)NCc1ccc(Cl)cc1 (stereo not given) | inactive
88 | O=C(NNc1ccccn1)c1ccc(Cl)nc1 | inactive
89 | Cc1cc(/C=N/NC(=O)c2cccnc2)c(C)n1CC(C)C | inactive
90 | O=C(N/N=C\c1ccc(Br)cc1)c1ccc(Cn2cccn2)o1 | inactive
91 | CCOC(=O)c1ccc(-c2ccc(/C=C(\C#N)C(=O)Nc3ccc(OCC)cc3)o2)cc1 | 1.41 µM (active)
92 | COc1ccccc1OCCNC(=O)c1cc([N+](=O)[O-])cc([N+](=O)[O-])c1 | inactive
93 | Nc1[nH][nH]c(=O)c1N=Nc1ccc2c(c1)OCO2 | 11.2 µM (active)
94 | CCOc1ccc(N(CC)S(=O)(=O)N2CCCC(C(=O)NCc3ccc(SC)cc3)C2)cc1 (stereo not given) | inactive
95 | Cc1ccc(Cn2c(=O)n(Cc3nc(-c4ccccc4)no3)c(=O)c3cc4c(cc32)OCO4)cc1 | inactive
96 | COc1ccc2nc(Nc3nc(-c4cc5ccccc5oc4=O)cs3)sc2c1 | inactive
97 | O=C(Nc1cccc(Cl)c1)c1csnn1 | inactive
98 | O=c1c(O)c(Br)ccc2c(Br)c(O)c(O)c(O)c12 | 3.55 µM (active)
99 | CSc1ncc(C(=O)NCc2ccccc2Cl)c(C(F)(F)F)n1 | inactive
100 | Cc1ccc(NN=Nc2nc3c([nH]2)c(=O)n(C)c(=O)n3C)cc1 | 28.2 µM (active)
